Reference: article PMC7862700, “An all-to-all approach to the identification of sequence-specific readers for epigenetic DNA modifications on cytosine”

Key:
Assay in all cases: DAPPL (digital affinity profiling via proximity ligation, sequencing); 10 mM Tris-HCl pH 7.5, 50 mM NaCl, 1 mM DTT, 4% glycerol, room temperature, 30 min; GST-TFs on glutathione beads, 16-mer random dsDNA library, 0.1% formaldehyde crosslink after washing; high values mean tight binding
Conditions in all cases: protein: recombinant; tags: N-terminal GST; dsDNA, one strand shown
FLI1 = target: T1, FLI1 (Homo sapiens, UniProt Q01543 1-452)
T1 sequence: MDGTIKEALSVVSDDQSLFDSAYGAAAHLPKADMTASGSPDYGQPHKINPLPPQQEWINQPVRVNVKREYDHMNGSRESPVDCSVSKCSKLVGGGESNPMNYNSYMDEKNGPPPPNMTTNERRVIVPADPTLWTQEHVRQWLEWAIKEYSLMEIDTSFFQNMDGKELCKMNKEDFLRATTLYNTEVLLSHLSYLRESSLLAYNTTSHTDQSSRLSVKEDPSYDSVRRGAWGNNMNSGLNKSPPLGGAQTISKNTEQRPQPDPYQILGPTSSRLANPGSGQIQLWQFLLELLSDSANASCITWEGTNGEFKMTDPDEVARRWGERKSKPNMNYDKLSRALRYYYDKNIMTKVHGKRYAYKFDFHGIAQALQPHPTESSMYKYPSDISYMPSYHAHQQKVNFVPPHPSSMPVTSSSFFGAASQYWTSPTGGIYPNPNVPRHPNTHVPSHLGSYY
Outline: (§1)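 Sequencing on an Illumina NextSeq500 followed washing, crosslinking with 0.1% formaldehyde, proximity ligation (BsaI/T4 ligase, 1 h, 37 °C) and PCR amplification of pools that had been incubated for 30 min at room temperature with 200 nmole of a random double-stranded 16-mer DNA library in Tris/NaCl/DTT/glycerol buffer. Each pool held DNA-barcoded human transcription factors, expressed in yeast as GST fusions and captured on glutathione beads, plus a tag-only sample. Binding signal is a hexamer's read frequency for a factor divided by its frequency in the tag-only sample.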

ELK1 = target: T2, ELK1 (Homo sapiens, UniProt P19419 1-428)
T2 sequence: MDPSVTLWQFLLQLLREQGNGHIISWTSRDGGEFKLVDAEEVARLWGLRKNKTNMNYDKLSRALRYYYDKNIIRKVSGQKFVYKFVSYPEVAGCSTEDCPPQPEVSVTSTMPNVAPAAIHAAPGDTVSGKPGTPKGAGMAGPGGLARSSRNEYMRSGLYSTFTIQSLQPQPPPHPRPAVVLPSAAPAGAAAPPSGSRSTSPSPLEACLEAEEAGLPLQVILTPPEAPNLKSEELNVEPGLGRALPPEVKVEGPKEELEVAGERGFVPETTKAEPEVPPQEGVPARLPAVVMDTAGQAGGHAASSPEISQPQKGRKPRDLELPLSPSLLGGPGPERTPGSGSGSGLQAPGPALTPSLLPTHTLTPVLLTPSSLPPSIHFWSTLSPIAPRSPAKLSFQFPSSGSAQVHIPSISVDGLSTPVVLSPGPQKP
Outline: as §1

GABPA = target: T3, GABPA (Homo sapiens, UniProt Q06546 1-454)
T3 sequence: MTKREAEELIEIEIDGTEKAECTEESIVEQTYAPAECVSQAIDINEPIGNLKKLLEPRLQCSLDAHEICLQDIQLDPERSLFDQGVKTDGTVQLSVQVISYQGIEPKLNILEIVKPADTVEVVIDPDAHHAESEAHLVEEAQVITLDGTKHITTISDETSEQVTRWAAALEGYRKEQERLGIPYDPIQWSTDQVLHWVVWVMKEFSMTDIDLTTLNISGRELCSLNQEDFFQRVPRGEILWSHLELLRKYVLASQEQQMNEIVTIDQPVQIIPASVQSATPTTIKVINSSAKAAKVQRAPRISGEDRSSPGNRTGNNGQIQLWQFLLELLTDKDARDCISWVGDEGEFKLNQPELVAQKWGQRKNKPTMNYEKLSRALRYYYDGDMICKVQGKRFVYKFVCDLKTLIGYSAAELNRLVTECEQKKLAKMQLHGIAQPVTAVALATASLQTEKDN
Outline: as §1

ERG = target: T4, ERG (Homo sapiens, UniProt P11308 1-479)
T4 sequence: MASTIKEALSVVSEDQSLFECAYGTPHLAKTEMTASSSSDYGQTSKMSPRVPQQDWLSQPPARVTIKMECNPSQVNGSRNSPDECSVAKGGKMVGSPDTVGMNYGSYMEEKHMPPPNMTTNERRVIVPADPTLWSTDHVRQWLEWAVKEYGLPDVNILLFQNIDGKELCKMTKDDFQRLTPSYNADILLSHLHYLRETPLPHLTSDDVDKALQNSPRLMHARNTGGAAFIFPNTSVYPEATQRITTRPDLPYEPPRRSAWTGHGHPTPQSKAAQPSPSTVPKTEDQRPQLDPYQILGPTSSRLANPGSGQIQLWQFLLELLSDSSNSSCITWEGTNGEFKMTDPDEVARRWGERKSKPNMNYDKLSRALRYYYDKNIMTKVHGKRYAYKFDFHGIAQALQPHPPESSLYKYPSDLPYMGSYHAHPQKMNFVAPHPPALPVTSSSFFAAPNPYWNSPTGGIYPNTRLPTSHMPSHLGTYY
Outline: as §1

ELF1 = ELF1 (Homo sapiens, UniProt P32519 1-619)
Outline: as §1

EHF = target: T5, EHF (Homo sapiens, UniProt Q9NZC4 1-300)
T5 sequence: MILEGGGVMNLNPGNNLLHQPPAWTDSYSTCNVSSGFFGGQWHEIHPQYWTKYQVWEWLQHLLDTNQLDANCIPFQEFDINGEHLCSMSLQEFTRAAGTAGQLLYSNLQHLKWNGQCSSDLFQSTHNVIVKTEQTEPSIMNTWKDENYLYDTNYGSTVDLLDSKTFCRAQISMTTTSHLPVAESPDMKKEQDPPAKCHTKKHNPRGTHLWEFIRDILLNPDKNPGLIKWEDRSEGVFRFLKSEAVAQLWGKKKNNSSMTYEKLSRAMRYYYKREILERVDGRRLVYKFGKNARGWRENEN
Outline: as §1

SPI1 = SPI1 (Homo sapiens, UniProt P17947 1-270)
Outline: as §1

SPIB = SPIB (Homo sapiens, UniProt Q01892 1-262)
Outline: as §1

ELK3 = target: T6, ELK3 (Homo sapiens, UniProt P41970 1-407)
T6 sequence: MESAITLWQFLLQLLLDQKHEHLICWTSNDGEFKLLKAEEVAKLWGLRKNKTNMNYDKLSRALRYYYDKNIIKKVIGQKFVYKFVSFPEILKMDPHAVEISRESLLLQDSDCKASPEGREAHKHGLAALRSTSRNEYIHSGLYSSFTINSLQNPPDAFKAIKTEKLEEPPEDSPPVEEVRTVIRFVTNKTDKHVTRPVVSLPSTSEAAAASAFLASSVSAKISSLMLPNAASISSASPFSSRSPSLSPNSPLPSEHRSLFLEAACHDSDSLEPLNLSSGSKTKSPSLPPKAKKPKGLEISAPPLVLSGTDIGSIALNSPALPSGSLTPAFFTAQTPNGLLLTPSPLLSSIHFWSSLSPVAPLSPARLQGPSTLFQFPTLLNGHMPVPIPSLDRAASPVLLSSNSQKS
Outline: as §1

SPIB, sequence (Q01892 whole entry): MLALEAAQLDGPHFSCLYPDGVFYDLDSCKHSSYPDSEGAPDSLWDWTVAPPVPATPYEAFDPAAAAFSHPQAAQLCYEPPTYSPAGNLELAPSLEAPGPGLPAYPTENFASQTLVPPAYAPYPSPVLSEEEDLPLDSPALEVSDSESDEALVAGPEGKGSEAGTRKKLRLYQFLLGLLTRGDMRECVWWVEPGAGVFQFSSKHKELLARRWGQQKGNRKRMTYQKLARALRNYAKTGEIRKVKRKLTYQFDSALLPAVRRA
ELF1, sequence (P32519 whole entry): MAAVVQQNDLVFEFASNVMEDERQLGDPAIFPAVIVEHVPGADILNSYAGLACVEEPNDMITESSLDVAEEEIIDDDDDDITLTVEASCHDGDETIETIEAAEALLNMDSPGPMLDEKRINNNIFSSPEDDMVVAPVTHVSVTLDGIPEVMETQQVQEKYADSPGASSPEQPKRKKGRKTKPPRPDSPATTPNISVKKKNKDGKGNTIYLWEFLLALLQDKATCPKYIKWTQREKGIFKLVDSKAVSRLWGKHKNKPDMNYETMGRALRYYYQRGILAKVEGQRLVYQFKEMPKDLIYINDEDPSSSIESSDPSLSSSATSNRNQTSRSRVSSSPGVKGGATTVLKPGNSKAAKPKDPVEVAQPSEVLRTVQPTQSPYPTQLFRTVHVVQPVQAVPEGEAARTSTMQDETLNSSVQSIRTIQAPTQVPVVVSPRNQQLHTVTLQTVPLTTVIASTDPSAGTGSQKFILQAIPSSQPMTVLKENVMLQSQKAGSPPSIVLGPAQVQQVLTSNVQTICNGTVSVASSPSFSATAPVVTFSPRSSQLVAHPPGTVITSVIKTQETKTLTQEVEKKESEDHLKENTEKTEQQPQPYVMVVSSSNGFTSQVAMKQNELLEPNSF

GACTCC
binding signal (FLI1): 1.35 fold enrichment (6-mer frequency, TF over GST control)
binding signal (ELK1): 1.23 fold enrichment (6-mer frequency, TF over GST control)
binding signal (GABPA): 1.29 fold enrichment (6-mer frequency, TF over GST control)
binding signal (ERG): 1.3 fold enrichment (6-mer frequency, TF over GST control)
binding signal (ELF1): 1.35 fold enrichment (6-mer frequency, TF over GST control)
binding signal (EHF): 1.37 fold enrichment (6-mer frequency, TF over GST control)
binding signal (SPI1): 1.35 fold enrichment (6-mer frequency, TF over GST control)
binding signal (SPIB): 1.38 fold enrichment (6-mer frequency, TF over GST control)
binding signal (ELK3): 1.25 fold enrichment (6-mer frequency, TF over GST control)
